Experimental data as given in PubChem BioAssay AID1159580 (chemical genetic matrix, 2015).
Values joined by “and” are separate entries in the source; they are usually repeats but may differ in a detail not shown here. Identical values can stand only once. Among all 5,500 compounds or so, about 2,000 (36%) were called active. Inconclusive results (about 18%) are left out. No stated cut-off is given here; in the data, active means normalized growth mostly below about 0.91 (no sharp cut-off); inconclusive means no clear call, values can overlap the other calls; inactive means mostly above about 0.92. Some of the results follow.

Assay: chemical genetic growth profiling, strain panel (AID 1159580);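 further: tested at 20 µM; growth read once vehicle control cultures reached saturation at 30 °C; 1 = growth at the plate median or of vehicle wells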
Conditions: S. cerevisiae deletion strains, growth OD
[1] = locus YMR263W, strain SAP30, stronger effect = lower value
[2] = locus YMR307W, strain GAS1, stronger effect = lower value
[3] = locus YPL241C, strain CIN2, stronger effect = lower value

Measured: normalized growth

C[C@]12CCC3c4ccc(OC(=O)c5ccccc5)cc4CCC3C1CCC2=O (stereo partly drawn)
inactive: locus YAL013W, strain DEP1, stronger effect = lower value 0.986 | locus YAL021C, strain ccr4, stronger effect = lower value 1 | locus YAL026C, strain drs2, stronger effect = lower value 0.989 | locus YAL030W, strain snc1, stronger effect = lower value 0.99 | locus YBL061C, strain skt5, stronger effect = lower value 0.987 | locus YBR009C, strain hhf1, stronger effect = lower value 0.972 | locus YBR021W, strain FUR4, stronger effect = lower value 0.981 | locus YBR023C, strain chs3, stronger effect = lower value 0.984 | locus YBR171W, strain sec66, stronger effect = lower value 0.977 | locus YBR229C, strain ROT2, stronger effect = lower value 1 | locus YBR231C, strain swc5, stronger effect = lower value 0.987 | locus YBR279W, strain paf1, stronger effect = lower value 0.988 | locus YCL011C, strain gbp2, stronger effect = lower value 0.987 | locus YCL016C, strain dcc1, stronger effect = lower value 0.985 | locus YCL029C, strain bik1, stronger effect = lower value 0.996 | locus YCL061C, strain MRC1, stronger effect = lower value 0.988 | locus YCL069W, strain vba3, stronger effect = lower value 0.986 | locus YCR088W, strain abp1, stronger effect = lower value 0.984 | locus YDL005C, strain med2, stronger effect = lower value 0.987 | locus YDL035C, strain GPR1, stronger effect = lower value 0.986 | locus YDL040C, strain nat1, stronger effect = lower value 0.993 | locus YDL074C, strain BRE1, stronger effect = lower value 0.974 | locus YDL101C, strain DUN1, stronger effect = lower value 1 | locus YDL185W, strain tfp1, stronger effect = lower value 0.951 | locus YDL192W, strain arf1, stronger effect = lower value 1.02 | locus YDR001C, strain nth1, stronger effect = lower value 0.986 | locus YDR069C, strain doa4, stronger effect = lower value 0.98 | locus YDR101C, strain arx1, stronger effect = lower value 0.969 | locus YDR137W, strain rgp1, stronger effect = lower value 1 | locus YDR159W, strain sac3, stronger effect = lower value 0.968 | locus YDR162C, strain NBP2, stronger effect = lower value 1.01 | locus YDR195W, strain ref2 0.934 | locus YDR297W, strain sur2, stronger effect = lower value 0.985 | locus YDR318W, strain mcm21, stronger effect = lower value 1.02 | locus YDR334W, strain swr1, stronger effect = lower value 0.986 | locus YDR335W, strain msn5, stronger effect = lower value 0.982 | locus YDR388W, stronger effect = lower value 0.992 | locus YDR392W, strain spt3, stronger effect = lower value 0.864 | locus YDR502C, strain sam2, stronger effect = lower value 1 | locus YEL003W, strain gim4, stronger effect = lower value 0.977 | locus YEL037C, strain rad23, stronger effect = lower value 0.98 | locus YEL061C, strain CIN8 (second series), stronger effect = lower value 0.981 | locus YEL061C, strain CIN8, stronger effect = lower value 1 | locus YER015W, strain faa2, stronger effect = lower value 0.991 | locus YER016W, strain bim1, stronger effect = lower value 0.969 | locus YER110C, stronger effect = lower value 0.982 | locus YER111C, strain swi4, stronger effect = lower value 0.974 | locus YER155C, strain BEM2 (second series), stronger effect = lower value 0.974 | locus YER155C, strain BEM2, stronger effect = lower value 0.996 | locus YER167W, strain BCK2, stronger effect = lower value 1.01 | locus YFR010W, strain ubp6, stronger effect = lower value 0.993 | locus YGL078C, strain dbp3, stronger effect = lower value 1.01 | locus YGL086W, strain mad1, stronger effect = lower value 0.972 | locus YGL167C, strain pmr1, stronger effect = lower value 0.965 | locus YGL173C, strain kem1, stronger effect = lower value 0.988 | locus YGL227W, strain vid30, stronger effect = lower value 0.986 | locus YGL240W, strain doc1, stronger effect = lower value 0.99 | locus YGL248W, strain PDE1, stronger effect = lower value 1.02 | locus YGL253W, strain hxk2, stronger effect = lower value 0.976 | locus YGR135W, strain pre9, stronger effect = lower value 1.03 | locus YGR252W, strain gcn5, stronger effect = lower value 1.2 | locus YHR013C, strain ard1, stronger effect = lower value 0.939 | locus YHR027C, strain rpn1, stronger effect = lower value 0.996 | locus YHR030C, strain SLT2, stronger effect = lower value 0.991 and 1.06 | locus YHR079C, strain IRE1 (second series), stronger effect = lower value 0.997 | locus YHR079C, strain IRE1, stronger effect = lower value 1.07 | locus YHR094C, strain hxt1, stronger effect = lower value 0.999 | locus YHR129C, strain ARP1, stronger effect = lower value 0.997 | locus YHR142W, strain chs7, stronger effect = lower value 0.996 | locus YHR200W, strain rpn10, stronger effect = lower value 0.994 | locus YIL066C, strain RNR3, stronger effect = lower value 1 | locus YIL073C, strain SPO22, stronger effect = lower value 0.933 | locus YIL125W, strain kgd1, stronger effect = lower value 1 | locus YIR030C, strain dcg1, stronger effect = lower value 1.01 | locus YJL092W, strain hpr5, stronger effect = lower value 0.98 | locus YJL095W, strain BCK1 (second series), stronger effect = lower value 0.992 | locus YJL095W, strain BCK1, stronger effect = lower value 1.05 and 1.07 | locus YJL115W, strain asf1, stronger effect = lower value 0.995 | locus YJL129C, strain trk1, stronger effect = lower value 0.979 | locus YJL134W, strain LCB3, stronger effect = lower value 0.987 | locus YJL154C, strain vps35, stronger effect = lower value 0.986 | locus YJL164C, strain tpk1, stronger effect = lower value 0.977 | locus YJL166W, strain qcr8, stronger effect = lower value 0.983 | locus YJL168C, strain set2, stronger effect = lower value 0.996 | locus YJL187C, strain SWE1 (second series), stronger effect = lower value 1.01 | locus YJL187C, strain SWE1, stronger effect = lower value 0.996 | locus YJR043C, strain POL32, stronger effect = lower value 1.01 | locus YJR066W, strain TOR1, stronger effect = lower value 1.01 | locus YJR075W, strain HOC1, stronger effect = lower value 0.998 | locus YKL009W, strain mrt4, stronger effect = lower value 0.977 | locus YKL068W, stronger effect = lower value 0.975 | locus YKL085W, strain MDH1 (second series), stronger effect = lower value 1.01 | locus YKL085W, strain MDH1, stronger effect = lower value 1.01 | locus YKL160W, strain elf1, stronger effect = lower value 1.01 | locus YKR001C, strain vps1, stronger effect = lower value 0.993 | locus YKR026C, strain gcn3, stronger effect = lower value 0.978 | locus YKR091W, strain srl3, stronger effect = lower value 0.986 | locus YLL001W, strain dnm1, stronger effect = lower value 0.998 | locus YLL026W, stronger effect = lower value 0.984 | locus YLL041C, strain sdh2, stronger effect = lower value 0.989 | locus YLR027C, strain aat2, stronger effect = lower value 0.998 | locus YLR039C, strain RIC1, stronger effect = lower value 1.01 | locus YLR058C, strain SHM2, stronger effect = lower value 1.01 | locus YLR102C, strain apc9, stronger effect = lower value 0.993 | locus YLR113W, strain HOG1, stronger effect = lower value 1 | locus YLR221C, strain rsa3, stronger effect = lower value 1.01 | locus YLR258W, strain gsy2, stronger effect = lower value 0.971 | locus YLR262C, strain YPT6 (second series), stronger effect = lower value 0.94 | locus YLR262C, strain YPT6, stronger effect = lower value 0.959 | locus YLR268W, strain sec22, stronger effect = lower value 0.972 | locus YLR320W, strain mms22, stronger effect = lower value 0.98 | locus YLR330W, strain CHS5, stronger effect = lower value 0.984 | locus YLR342W, strain FKS1 (second series), stronger effect = lower value 1.01 | locus YLR342W, strain FKS1, stronger effect = lower value 0.979 | locus YLR357W, strain rsc2, stronger effect = lower value 0.947 | locus YLR370C, strain arc18, stronger effect = lower value 0.99 | locus YLR371W, strain rom2, stronger effect = lower value 1 | locus YLR384C, strain iki3, stronger effect = lower value 0.985 | locus YLR418C, strain cdc73, stronger effect = lower value 1.07 | locus YML016C, strain PPZ1, stronger effect = lower value 0.998 | locus YML032C, strain rad52, stronger effect = lower value 1.03 | locus YML120C, strain ndi1, stronger effect = lower value 0.986 | locus YML124C, strain tub3, stronger effect = lower value 1.01 | locus YMR058W, strain fet3, stronger effect = lower value 0.985 | locus YMR078C, strain ctf18, stronger effect = lower value 1.01 | locus YMR125W, strain sto1, stronger effect = lower value 0.978 | locus YMR129W, stronger effect = lower value 0.969 | locus YMR205C, strain PFK2, stronger effect = lower value 0.949 | locus YMR223W, strain ubp8, stronger effect = lower value 1.04 | locus YMR231W, strain pep5, stronger effect = lower value 0.979 | [1] 0.997 | [2] 1.22 | locus YNL067W, strain RPL9B, stronger effect = lower value 1.02 | locus YNL071W, strain lat1, stronger effect = lower value 0.993 | locus YNL128W, strain TEP1, stronger effect = lower value 0.971 | locus YNL153C, strain GIM3, stronger effect = lower value 1.02 | locus YNL183C, strain NPR1, stronger effect = lower value 1.01 | locus YNL209W, strain ssb2, stronger effect = lower value 0.989 | locus YNL233W, strain BNI4, stronger effect = lower value 1.01 | locus YNL248C, strain rpa49, stronger effect = lower value 1.01 | locus YNL250W, strain rad50, stronger effect = lower value 0.96 | locus YNL271C, strain bni1, stronger effect = lower value 1.02 | locus YNL298W, strain CLA4, stronger effect = lower value 1.01 | locus YNL307C, strain MCK1, stronger effect = lower value 0.996 | locus YNL322C, strain KRE1 (second series), stronger effect = lower value 0.994 | locus YNR049C, strain mso1, stronger effect = lower value 0.98 | locus YNR052C, strain pop2, stronger effect = lower value 1.02 | locus YOL012C, strain htz1 1.22 | locus YOL147C, strain pex11, stronger effect = lower value 0.998 | locus YOR001W, strain rrp6, stronger effect = lower value 1.01 | locus YOR061W, strain CKA2, stronger effect = lower value 1.01 | locus YOR069W, strain VPS5, stronger effect = lower value 0.993 | locus YOR070C, strain gyp1, stronger effect = lower value 0.984 | locus YOR080W, strain dia2, stronger effect = lower value 0.983 | locus YOR083W, strain WHI5, stronger effect = lower value 1.03 | locus YOR106W, strain vam3, stronger effect = lower value 1.04 | locus YOR136W, strain idh2, stronger effect = lower value 0.992 | locus YOR144C, strain elg1, stronger effect = lower value 0.998 | locus YOR184W, strain ser1, stronger effect = lower value 0.975 | locus YOR231W, strain MKK1, stronger effect = lower value 1.08 | locus YOR265W, strain rbl2, stronger effect = lower value 0.989 | locus YOR270C, strain vph1, stronger effect = lower value 0.99 | locus YOR290C, strain snf2, stronger effect = lower value 0.912 | locus YOR316C, strain cot1, stronger effect = lower value 0.993 | locus YPL051W, strain arl3, stronger effect = lower value 1.02 | locus YPL078C, strain atp4, stronger effect = lower value 0.998 | locus YPL106C, strain sse1, stronger effect = lower value 0.972 | locus YPL240C, strain hsp82, stronger effect = lower value 0.997 | [3] 0.999 | locus YPL256C, strain CLN2, stronger effect = lower value 1.12 | locus YPR119W, strain clb2, stronger effect = lower value 1.01 | locus YPR141C, strain kar3, stronger effect = lower value 1.01 | locus YPR163C, strain tif3, stronger effect = lower value 1 | locus YPR167C, strain met16, stronger effect = lower value 1.01 | strain wtn01, stronger effect = lower value 0.983

C[C@]12CC[C@@H]3c4ccc(O)cc4CC[C@H]3[C@@H]1CCC2=O
inactive: locus YAL040C, strain CLN3, stronger effect = lower value 0.996 | locus YCL061C, strain MRC1 (second series), stronger effect = lower value 1.01 | locus YDR150W, strain NUM1, stronger effect = lower value 1 | locus YDR363W, strain ESC2, stronger effect = lower value 1 | locus YER002W, strain NOP16, stronger effect = lower value 0.995 | [1] 1 | [2] 1 | locus YNL175C, strain NOP13, stronger effect = lower value 0.985 | locus YNL197C, strain WHI3, stronger effect = lower value 1 | locus YNL224C, strain SQS1, stronger effect = lower value 1 | locus YNL322C, strain KRE1, stronger effect = lower value 0.987 | locus YOR083W, strain WHI5 (second series), stronger effect = lower value 0.905 | [3] 1
